Test systems include SR leukemia; RPMI-8226 leukemia; OVCAR-8 ovarian; OVCAR-5 ovarian; OVCAR-4 ovarian; SK-OV-3 ovarian; IGROV1 ovarian; OVCAR-3 ovarian; HS 578T breast; NCI/ADR-RES ovarian.
Test in all cases: NCI-60 one-dose screen, 48 h (100 = growth as untreated, 0 = no growth, -100 = all killed)
Conditions in all cases: 10 µM unless noted

Where “and” joins values, the source holds several entries; their conditions need not be identical. Identical values can stand only once. The panel holds about 83,000 compounds, 20% with a hit somewhere; the sample as a whole holds those more often.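 96-well plates, one dose, 48 hours. Percent growth reported; active if below 10.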 Unmarked numbers belong to inactive results. Calls of active or inactive are those of the source.

`CCCCCCCCCCNC(=O)CI`: the growth with SR leukemia was -40.9% (active); in the assay with RPMI-8226 leukemia, -37.1% (active); in the assay on OVCAR-8 ovarian, 0.969% (active); with OVCAR-5 ovarian it was 95.8%; in the assay with OVCAR-4 ovarian it was -44.1% (active); with SK-OV-3 ovarian, 5.75% (active). Besides, the growth is -67.4% (active) with IGROV1 ovarian, -70.3% (active) in the assay on OVCAR-3 ovarian and 91.3% with HS 578T breast.
Consider `OCC1OC(O)C(O)C(O)C1O` (centres undefined), for which the growth in the assay on SR leukemia was 106%; in the assay with RPMI-8226 leukemia, 110%; in the assay on OVCAR-8 ovarian, 108%; with OVCAR-5 ovarian, 106%; with OVCAR-4 ovarian it was 103%; in the assay with SK-OV-3 ovarian it was 109%. For the same compound, the growth in the assay with IGROV1 ovarian is 126%; with OVCAR-3 ovarian, 120%; with HS 578T breast, 116%.
On to `c1ccc(CNCCNCc2ccccc2)cc1`, for which the growth in the assay on SR leukemia is 95.3%; with RPMI-8226 leukemia it was 101%; in the assay with OVCAR-8 ovarian, 124%; in the assay on OVCAR-5 ovarian it was 102%; in the assay on OVCAR-4 ovarian, 103%; in the assay on SK-OV-3 ovarian, 107%. Further, the growth was 120% in the assay on IGROV1 ovarian, 121% in the assay on OVCAR-3 ovarian and 114% in the assay with HS 578T breast.
Turning to `Cc1ccc(=O)[nH]n1`, the growth with SR leukemia was 98.9% and 93%; in the assay on RPMI-8226 leukemia, 108%; in the assay on OVCAR-8 ovarian it was 100% and 102%; in the assay with OVCAR-5 ovarian, 115% and 98.4%; with OVCAR-4 ovarian, 112% and 122%; in the assay on SK-OV-3 ovarian, 111% and 112%. For the same compound, the growth with IGROV1 ovarian is 106%; in the assay on OVCAR-3 ovarian, 106% and 107%; in the assay with HS 578T breast, 105% and 93.7%; in the assay with NCI/ADR-RES ovarian it was 103%.
Turning to `O=C1OC(c2ccccc2)=N/C1=C\c1ccccc1`, the growth with SR leukemia is 108%; in the assay with RPMI-8226 leukemia, 102%; in the assay with OVCAR-8 ovarian, 100%; in the assay with OVCAR-5 ovarian, 105%; in the assay on OVCAR-4 ovarian, 113%; in the assay with SK-OV-3 ovarian, 97.2%. For the same compound, the growth with IGROV1 ovarian was 99.1%; in the assay with OVCAR-3 ovarian, 111%; in the assay with HS 578T breast, 97.4%.
With `O=c1n(CC2CO2)c(=O)n(CC2CO2)c(=O)n1CC1CO1` (centres undefined), the growth in the assay with SR leukemia is 17.8%; in the assay with RPMI-8226 leukemia it was 84.6%; in the assay on OVCAR-8 ovarian, 64.4%; in the assay with OVCAR-5 ovarian, 108%; in the assay with OVCAR-4 ovarian, 100%; with SK-OV-3 ovarian, 68.6%. In addition, the growth in the assay on IGROV1 ovarian was 52.3%; in the assay with OVCAR-3 ovarian it was 79.2%; in the assay on HS 578T breast, 104%; in the assay with NCI/ADR-RES ovarian, 72.2%.
Take `COc1ccc(N/C=C/C2=[N+](C)c3ccccc3C2(C)C)c(OC)c1`: the growth in the assay with SR leukemia is 101%; in the assay on RPMI-8226 leukemia, 81.6%; with OVCAR-8 ovarian, 93.6%; with OVCAR-5 ovarian it was 106%; in the assay with OVCAR-4 ovarian, 91.7%; in the assay with SK-OV-3 ovarian, 90.7%. Also, the results for the growth with IGROV1 ovarian, with OVCAR-3 ovarian and in the assay with HS 578T breast were 106%, 93.6% and 99.9%, respectively.
Take `C/C(=C\c1ccccc1)c1ccccn1`: the growth was 99.4% with SR leukemia; 114% in the assay on RPMI-8226 leukemia; 116% with OVCAR-8 ovarian; 118% in the assay with OVCAR-5 ovarian; 106% in the assay on OVCAR-4 ovarian; 106% with SK-OV-3 ovarian. Moreover, the growth with IGROV1 ovarian was 109%; in the assay on OVCAR-3 ovarian it was 106%; with HS 578T breast, 123%.
`CC(=O)NCC(=O)c1ccc([N+](=O)[O-])cc1`: the growth in the assay on SR leukemia is 104%; with RPMI-8226 leukemia, 104%; in the assay on OVCAR-8 ovarian it was 103%; in the assay with OVCAR-5 ovarian it was 103%; in the assay with OVCAR-4 ovarian, 113%; with SK-OV-3 ovarian, 108%. The growth in the assay with IGROV1 ovarian was 107%; in the assay on OVCAR-3 ovarian, 105%; in the assay with HS 578T breast it was 106%; with NCI/ADR-RES ovarian it was 104%.
Regarding `c1ccc2c(c1)OC1OC2Oc2ccccc21`, the growth in the assay on SR leukemia was 76.1%; with RPMI-8226 leukemia it was 106%; in the assay with OVCAR-8 ovarian, 104%; in the assay with OVCAR-5 ovarian, 103%; with OVCAR-4 ovarian, 105%; in the assay with SK-OV-3 ovarian, 102%. The growth in the assay on IGROV1 ovarian was 97%; in the assay with OVCAR-3 ovarian it was 101%; in the assay on HS 578T breast, 92.9%; in the assay with NCI/ADR-RES ovarian it was 95.7%.
As to `O=CN1CCCCC1`, the growth with SR leukemia is 119%; in the assay with RPMI-8226 leukemia, 177%; with OVCAR-8 ovarian, 117%; in the assay with OVCAR-5 ovarian, 104%; in the assay on OVCAR-4 ovarian, 108%; in the assay with SK-OV-3 ovarian, 113%. Further, the growth is 124% in the assay on IGROV1 ovarian, 112% in the assay on OVCAR-3 ovarian and 114% in the assay with HS 578T breast.
Regarding `Nc1ccc2c(O)cc(S(=O)(=O)O)cc2c1`, the growth was 86.3% in the assay with SR leukemia; 85% in the assay on RPMI-8226 leukemia; 105% and 97.8% with OVCAR-8 ovarian; 103% in the assay on OVCAR-5 ovarian; 93.5% in the assay on OVCAR-4 ovarian; 96.1% and 96.6% with SK-OV-3 ovarian. In addition, the growth was 130% and 86.1% in the assay on IGROV1 ovarian; 126% and 105% with OVCAR-3 ovarian; 96.3% in the assay with HS 578T breast.
As for `O=C1c2c(O)ccc(O)c2C(=O)c2c(NCCNCCO)ccc(NCCNCCO)c21`, the growth is -12.7% (active) with SR leukemia; -21.8% (active) and -30.9% (active) in the assay with RPMI-8226 leukemia; -41.6% (active) in the assay on OVCAR-8 ovarian; -15.1% (active) and -78.6% (active) in the assay on OVCAR-5 ovarian; -39.7% (active) in the assay with OVCAR-4 ovarian; -23.4% (active) and -35.4% (active) in the assay on SK-OV-3 ovarian. Also, the growth in the assay with IGROV1 ovarian was -10.4% (active) and -56.7% (active); in the assay with OVCAR-3 ovarian it was -50.5% (active) and -31.7% (active); in the assay with HS 578T breast, -22.8% (active).
As to `Cl`, the growth with SR leukemia is 104%; in the assay on RPMI-8226 leukemia it was 115%; in the assay with OVCAR-8 ovarian, 98.6%; in the assay with OVCAR-5 ovarian, 105%; with OVCAR-4 ovarian, 125%; in the assay with SK-OV-3 ovarian, 115%. The growth was 120% in the assay on IGROV1 ovarian, 119% with OVCAR-3 ovarian, 108% with HS 578T breast and 102% with NCI/ADR-RES ovarian.
Consider `CCCCOc1ccc(Nc2cc(Cl)ccc2C(=O)O)cn1`, for which the growth is 96.1% in the assay on SR leukemia; 57.8% and 93.2% with RPMI-8226 leukemia; 111% and 94.6% in the assay with OVCAR-8 ovarian; 110% and 101% in the assay on OVCAR-5 ovarian; 92.4% in the assay on OVCAR-4 ovarian; 108% in the assay on SK-OV-3 ovarian. Moreover, the growth is 42.5% and 104% with IGROV1 ovarian; 111% and 106% in the assay on OVCAR-3 ovarian; 95.3% and 99.2% in the assay on HS 578T breast.
`O=C(O)CCCl`: the growth is 83.7% with SR leukemia; 101% in the assay on RPMI-8226 leukemia; 104% in the assay with OVCAR-8 ovarian; 99.1% in the assay on OVCAR-5 ovarian; 98.8% in the assay on OVCAR-4 ovarian; 118% in the assay on SK-OV-3 ovarian. The growth with IGROV1 ovarian was 107%; in the assay on OVCAR-3 ovarian, 115%; with HS 578T breast it was 96.4%; in the assay on NCI/ADR-RES ovarian, 108%.
With `CC(=O)OCC1OC(OC(C)=O)C(OC(C)=O)C(OC(C)=O)C1OC(C)=O` (centres undefined), the growth in the assay with SR leukemia was 98.1% and 93.6%; in the assay on RPMI-8226 leukemia it was 100% and 103%; in the assay with OVCAR-8 ovarian, 97.5% and 99.7%; with OVCAR-5 ovarian, 101% and 112%; in the assay with OVCAR-4 ovarian, 97% and 104%; in the assay with SK-OV-3 ovarian it was 102% and 106%. Further, the growth is 108% and 105% in the assay on IGROV1 ovarian; 110% and 107% in the assay with OVCAR-3 ovarian; 132% and 101% with HS 578T breast.
Regarding `CCc1cc(C)cc(O)c1`, the growth is 102% in the assay with SR leukemia; 106% in the assay with RPMI-8226 leukemia; 105% with OVCAR-8 ovarian; 106% in the assay with OVCAR-5 ovarian; 112% in the assay with OVCAR-4 ovarian; 102% with SK-OV-3 ovarian. Also, the growth in the assay on IGROV1 ovarian was 92%; in the assay on OVCAR-3 ovarian, 126%; in the assay with HS 578T breast, 110%.
In the case of `C#CCOC(=O)Nc1ccccc1`, the growth is 111% in the assay with SR leukemia; 105% in the assay with RPMI-8226 leukemia; 103% in the assay on OVCAR-8 ovarian; 95.8% in the assay on OVCAR-5 ovarian; 93.5% with OVCAR-4 ovarian; 109% with SK-OV-3 ovarian. In addition, the growth is 109% with IGROV1 ovarian, 115% in the assay on OVCAR-3 ovarian, 105% with HS 578T breast and 104% in the assay with NCI/ADR-RES ovarian.
Regarding `CCOC(=O)c1c(C)cc(=O)oc1C`, the growth is 92% with SR leukemia; 97.9% in the assay on RPMI-8226 leukemia; 111% in the assay with OVCAR-8 ovarian; 101% with OVCAR-5 ovarian; 108% in the assay on OVCAR-4 ovarian; 103% in the assay with SK-OV-3 ovarian. The results for the growth in the assay on IGROV1 ovarian, in the assay with OVCAR-3 ovarian and in the assay with HS 578T breast were 99.2%, 121% and 118%, respectively.
For `CC(C)NCC(O)c1ccc(O)c(O)c1` (centres undefined), the growth in the assay on SR leukemia is 87.9% and 95.3%; in the assay with RPMI-8226 leukemia, 96.6% and 99.6%; with OVCAR-8 ovarian it was 94.8% and 131% and 91.7%; in the assay on OVCAR-5 ovarian, 89.2% and 92.6% and 86.9%; with OVCAR-4 ovarian, 107% and 110% and 97.1%; with SK-OV-3 ovarian, 95.5% and 94.9% and 102%. For the same compound, the growth was 96.4% and 101% in the assay on IGROV1 ovarian; 113% and 102% and 108% in the assay on OVCAR-3 ovarian; 112% and 96.6% and 109% in the assay on HS 578T breast.
Turning to `NC1CCC(C(=O)O)CC1` (centres undefined), the growth with SR leukemia was 111% and 105%; with RPMI-8226 leukemia it was 93.2% and 75.8%; with OVCAR-8 ovarian it was 109% and 113%; in the assay on OVCAR-5 ovarian, 93.9% and 100%; with OVCAR-4 ovarian, 107% and 103%; in the assay on SK-OV-3 ovarian it was 101% and 106%. Besides, the growth is 115% and 111% in the assay on IGROV1 ovarian; 103% and 107% with OVCAR-3 ovarian; 86.4% and 94.8% with HS 578T breast.
As to `CCCCOC(=O)/C=C\C(=O)NC(N)=O`, the growth in the assay with SR leukemia is -22.3% (active); in the assay with RPMI-8226 leukemia, 39.5%; with OVCAR-8 ovarian, 71.1%; with OVCAR-5 ovarian it was 93.1%; in the assay with OVCAR-4 ovarian it was 93.4%; with SK-OV-3 ovarian, 111%. Besides, the growth with IGROV1 ovarian is 74.1%; in the assay with OVCAR-3 ovarian, 87.7%; in the assay with HS 578T breast, 99.1%.
